A selection: hits, their analogues and other compounds. The true share with any hit is near 2.9%.
proKLK7 act = proKLK7 (human) activation, primary screen | purified proKLK7, EDANS-DABCYL substrate fluorescence; 100% is mature enzyme control, 0% vehicle | activation, % at 7 µM | hit rate 0.9% among 370,000;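 active = activation above the mean of all tested compounds plus 3 SD, computed per campaign excluding outliers beyond control limits, cut at about 13% in these data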
SMARCA2 act = activators of SMARCA2 function; MG213 cells, MMTV-luciferase reporter, dexamethasone, overnight; activation, % at 9.1 µM; hit rate 1% among 370,000; AID 652017; in the data active = activation above about 7.8%;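 also: 0% = vehicle wells and 100% = reference activator wells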
FAS-TE inh = inhibitors of human fatty acid synthase thioesterase domain; hit rate 0.67% among 360,000; recombinant FAS-TE, OMFH fluorogenic substrate, fluorescence endpoint; inhibition, % at 15 µM;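 active = compounds whose normalised, plate-corrected inhibition of enzyme fluorescence in the single-dose primary screen is 50% or more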;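 also: 0% = DMSO with enzyme and 100% = substrate without enzyme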
FXN GAA850 act = increases GAA850 frataxin promoter reporter activity | HEK293 lucGAA850 FXN promoter luciferase reporter, 24 h; percent of 10 µM SAHA response | AID 540364 | activation, % at 6 µM | hit rate 0.56% among 360,000;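 active = activation above the average of all compounds screened plus 3 SD, cutoff fixed separately per campaign, cut at about 7.5% in these data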;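 also: 0% = DMSO wells and 100% = 10 µM SAHA wells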
KLK7 act conf = confirmation of human kallikrein-7 zymogen activators | shares compounds with proKLK7 act | purified proKLK7, EDANS-DABCYL substrate fluorescence; scaled: vehicle 0, mature enzyme 100 | activation, % at 7 µM | hit rate 68% among 3,200;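 active = activation, as change over the incubation, above the mean of all tested compounds plus 3 SD, cut at about 13% in these data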
EDANS-DABCYL int = optically interferes with EDANS-DABCYL signal, flagging KLK7 hits; shares compounds with proKLK7 act; EDANS-DABCYL substrate fluorescence interference, no enzyme, 4 h; solvent 0%, active enzyme control 100%; activation, % at 7 µM; hit rate 80% among 3,200;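 active = activation above the all-compound mean plus 3 SD, ignoring values outside control-based bounds, cut at about 4.8% in these data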;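 also: value is the 4 h activation minus the activation read at time zero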
EDANS interf = counter-screen for kallikrein-7 activators: EDANS-DABCYL interference, dose response; EC50, µM; shares compounds with proKLK7 act; EDANS-DABCYL peptide fluorescence interference, no enzyme; hit rate 20% among 250; AID 720493;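 active = compounds that raise the fluorescence signal in this interference counterscreen, with EC50 at or below 10 µM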;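 also: intact quenched peptide substrate alone read at 355 nm excitation and 520 nm emission; signal is fluorescence gain from T0 to T4 after four hours at room temperature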
Numbers without * were called inactive; x = not tested or not shown.

SMILES	proKLK7 act	SMARCA2 act	FAS-TE inh	FXN GAA850 act	KLK7 act conf	EDANS-DABCYL int	others
Nc1c(Cl)cc(Cl)cc1C(=O)OCC(=O)N1CCCC1	13*	2	-1	-1	18*	15*	EDANS interf=>70
O=c1[nH]c(N2CCc3ccccc32)nc2c1CCCC2	0	0	-3	0	x	x
OC(c1ccco1)c1nc(-c2cccs2)cs1 (centres undefined)	0	0	-3	2	x	x
CCn1nc(NC(=O)C(C)C)c2cc3cccc(C)c3nc21	62*	-2	4	-2	-8	-6
O=C(NCc1ccco1)c1c2c(nc3ccccc13)CCC2	0	2	-5	1	x	x
Cc1nc(SCC(=O)Nc2ccc(S(=O)(=O)N3CCOCC3)cc2)c2c(C)c(C)sc2n1	0	-4	22	-7	x	x
CC1CN(C(=O)c2cc3c(=O)n4ccccc4nc3s2)CC(C)O1 (centres undefined)	26*	3	-7	4	42*	40*
COc1cc2c(cc1OC)C(c1cc(OC)c(OC)c(OC)c1)C1(O)C(=O)OCC1(O)C2 (centres undefined)	57*	0	-6	-2	0	1
Cc1ccc(S(=O)(=O)N2CCCC(N3CCOCC3)C2)cc1Cl (centres undefined)	1	0	-6	3	x	x
CC(=O)N1CC=C2C(C#N)=C(N)C(C#N)(C#N)[C@H](c3ccoc3)[C@H]2C1	16*	-1	-5	-1	16*	17*
O=C(Nc1ccccc1)c1cc(C2CCCN(C(=O)OCc3ccccc3)C2)on1 (centres undefined)	0	-2	11	-1	x	x
COc1ccccc1CCC(=O)Nc1ccc2c(c1)c(=O)n(C)n2C	27*	-3	-6	1	16*	17*
O=C(/C=C/c1ccc(Cl)cc1)NC(=S)Nc1ccc(C(=O)O)cc1	0	2	4	-2	x	x
O=C1/C(=C\c2cccc([N+](=O)[O-])c2O)SC(=S)N1Cc1ccccc1	0	-4	18	-3	x	x
CC1(C)Cc2c(ccc3ccccc23)C2=C(C(=O)N3CCCC3)C(=O)C(=O)N21	13*	-4	-2	1	2	1
CCCCN(CC)CCCNC(=O)c1cc2cc3ccc(C)cc3nc2o1	22*	1	-2	-2	8	13*
COc1ccc(-c2cc3ccc(OCC(C)=O)cc3oc2=O)cc1	27*	5	-5	4	-7	-4
CCC(C)NC(=O)c1cc2cc3ccc(OC)cc3nc2o1 (centres undefined)	40*	2	9	4	44*	63*
Cc1ccc(-c2c(C#N)c(N)n(-c3ccc(C)cc3)c(=O)c2C#N)cc1	21*	-1	-4	1	187*	270*
CC(C)c1ccc(NC(=S)Nc2ccc3[nH]c(=O)[nH]c3c2)cc1	0	3	2	-2	x	x
Cc1cccc(-c2cc3nc(C)cc(C)n3n2)c1	1	5	-1	6	x	x
CCN1CCCC1Cn1cnc2c([nH]c3ccc(OC)cc32)c1=O (centres undefined)	24*	0	-1	2	9	10*
Cn1c(=O)c2cc(NC(=O)CCc3ccccc3)ccc2n1Cc1cccc(C(F)(F)F)c1	-9	-5	8	0	x	x
CC(=O)Nc1ccc(SCCC2CCCCN2C)cc1 (centres undefined)	0	-4	-6	0	x	x
O=C(CCC(NC(=O)OCc1ccccc1)C(=O)OCc1ccccc1)NCC(=O)OCc1ccccc1 (centres undefined)	0	-3	15	1	x	x
SMILES	proKLK7 act	SMARCA2 act	FAS-TE inh	FXN GAA850 act	KLK7 act conf	EDANS-DABCYL int	others
CCCCOC(=O)Oc1ccc2c(=O)c(Oc3cccc(C)c3)coc2c1	43*	2	12	5	85*	65*	EDANS interf=8.2*
CCO/N=C(\C)c1c(O)cc(C(C)C)n(-c2ccccc2)c1=O	0	-1	-2	1	x	x
CCCNc1cc(C)c(C#N)c2nc3ccccc3n12	7	0	-6	-2	x	x
COc1ccc(/C=N/Nc2nc3ccccc3s2)cc1O	-2	-1	9	6	x	x
O=C(c1cc(-c2ccccc2)nc2ccccc12)N1CCCC1	0	-1	-6	1	x	x
Cc1c(C)c2ccc(O)c(CN3CCN(C)CC3)c2oc1=O	63*	-2	1	0	70*	65*
O=C(NCc1ccccc1CN1CCCC1)c1ccc(Cl)c(N2CCCC2=O)c1	0	-2	-5	1	x	x
CCCCN(CCCC)S(=O)(=O)c1ccc2oc(C(=O)N3CCOCC3)c(C)c2c1	0	-3	18	-1	x	x
Cc1nn(C)c(C(=O)N/N=C/c2cccnc2)c1Cl	0	4	-6	3	x	x
Clc1ccc(SCc2cn3cccnc3n2)cc1	0	1	-3	2	x	x
CCc1c(C)c2ccc(O)c(CN3CCCC3)c2oc1=O	38*	-2	-6	3	59*	63*
CNc1cncc(-c2cc(OC)c(OC)c(OC)c2)n1	25*	-3	-8	3	16*	22*
O=C(O)c1cc(N=Cc2c(O)c3ccccc3oc2=O)ccc1O	150*	0	-4	1	398*	355*
O=C(Nc1ccc(Cl)cc1)Nc1cccc(C(=O)O)c1	-1	7	-4	7	x	x
O=C(CCNC(=O)c1ccc(Cl)cc1)NCCC1=CCCCC1	1	1	17	5	x	x
COc1ccc(C(=O)Nc2ccccc2C(=O)NCc2cccnc2)cc1OC	0	-1	0	-1	x	x
N#Cc1ccc(NC(=O)c2sc3cc(C(F)(F)F)cnc3c2-c2cccs2)cc1	0	1	15	2	x	x
O=S(=O)(Nc1cccc(S(=O)(=O)N2CCOCC2)c1)c1ccc2c(c1)OCCO2	1	-3	-3	2	x	x
COc1cc(/C=N/NC(=O)C(C)n2nnc3ccccc32)ccc1O (centres undefined)	-1	-2	-4	1	x	x
CNS(=O)(=O)c1ccc2c3c(cccc13)C(=O)N2C	35*	2	-3	2	55*	66*
Clc1ccc2nc(N3CCNCC3)nc(-c3ccccc3)c2c1	16*	-5	-50	4	-6	-9
CCCCN1C(=O)c2cccc3cc(O)cc(c23)C1=O	31*	-1	13	4	48*	68*

Screening results from PubChem.
